Assay outcomes from PubChem BioAssay.
PABP FP inh: PABP-poly(A) binding inhibition. 290,000 tested, 1% active. P11940. inhibition, % at 35 µM. PABP-poly(A) RNA binding, fluorescence polarization;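 also: calls also rest on retests at 20 µM and on dose response follow-up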
Target sequence (P11940 whole entry, looked up): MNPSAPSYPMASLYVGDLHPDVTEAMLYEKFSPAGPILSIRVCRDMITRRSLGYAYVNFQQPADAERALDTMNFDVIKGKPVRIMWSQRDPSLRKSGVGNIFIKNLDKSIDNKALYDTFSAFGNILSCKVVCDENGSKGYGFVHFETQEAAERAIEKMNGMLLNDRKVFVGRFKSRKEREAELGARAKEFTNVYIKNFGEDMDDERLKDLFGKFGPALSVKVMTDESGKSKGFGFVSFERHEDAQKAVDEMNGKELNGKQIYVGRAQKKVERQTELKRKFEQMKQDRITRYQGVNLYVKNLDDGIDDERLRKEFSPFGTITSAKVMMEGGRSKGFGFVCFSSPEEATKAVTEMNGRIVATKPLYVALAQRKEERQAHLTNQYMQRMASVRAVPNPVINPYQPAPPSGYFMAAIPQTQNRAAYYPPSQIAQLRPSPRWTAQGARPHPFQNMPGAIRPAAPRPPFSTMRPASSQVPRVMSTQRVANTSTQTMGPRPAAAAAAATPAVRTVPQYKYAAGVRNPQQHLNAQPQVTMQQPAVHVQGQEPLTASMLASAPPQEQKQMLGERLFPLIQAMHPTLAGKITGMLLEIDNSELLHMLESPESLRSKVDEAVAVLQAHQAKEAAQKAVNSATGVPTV
UBC9 SUMO inh: SUMOylation inhibition. HTRF SUMOylation assay, SAE1/SAE2 + UBC9, in vitro. inhibition, % at 35 µM. 290,000 tested, 0.36% active. AID 2006; in the data active = inhibition above about 50%, passing the limit was not always enough; inconclusive = no clear call, values can overlap the other calls
PABP1 MLLE inh: inhibitors of microRNA-mediated deadenylation, human PABP1 MLLE binding; AID 588489; inhibition, % at 20 µM; 360,000 tested, 0.36% active; P11940; GST-MLLE / FITC-PAM2 fluorescence polarization; in the data active = inhibition above about 35%, passing the limit was not always enough;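 also: plate controls were DMSO wells with GST-MLLE for no effect and wells lacking GST-MLLE protein for full effect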
eIF4H FP inh: inhibitors of RNA binding by human eIF4H | eIF4H fluorescence polarization binding assay | AID 2012 | Q15056 | inhibition, % at 35 µM | 290,000 tested, 0.94% active;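 also: calls also rest on retests at 20 µM and on dose response follow-up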
Efflux pump inh: blocks antifungal efflux pumps in multiplex yeast assay; S. cerevisiae Candida pump triplex, Nile Red efflux; inhibition, % at 10 µM; 330,000 tested, 0.44% active; AID 485275;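 active = plate passing quality check with inhibition over a set limit, or well fluorescence over plate mean plus 4 SD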;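 also: Nile Red retained in pooled yeast measured as flow cytometry median fluorescence; 0% = buffer negative control and 100% = Enniatin B positive control; higher means more Nile Red kept so more efflux inhibition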
ALR H2O2 inh: blocks human ALR sulfhydryl oxidase activity; purified ALR, DTT oxidation, H2O2 HRP-luminol luminescence; inhibition, % (no concentration beside the values); 290,000 tested, 3.8% active; AID 485317; P55789;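 active = mean replicate inhibition above about 79%, with every replicate also reaching it, limit read from the data; inconclusive = only one of the two criteria met; inactive = mean below limit and not every replicate reaching it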
Numbers without * were called inactive; ? = inconclusive; · = no result shown; + = active, no number. Sampled rows, rich in hits. Any-hit rate of the full collection: about 4.7%. Unless noted, no rule for the calls is given here.

SMILES | PABP FP inh | UBC9 SUMO inh | PABP1 MLLE inh | eIF4H FP inh | Efflux pump inh | ALR H2O2 inh
Cc1ccsc1-c1nc(-c2ccccc2)c(-c2ccccc2)[nH]1 | -1.1 | -9.1 | -19.9 | -2.9 | -0.1 | 2.0
Cc1ccc2c(c1)c1c3n2CCN(C(=O)CCl)C3CCC1 (stereo not given) | 18.4 | -0.5 | -5.4 | 0.6 | 0.0 | -9.2
CC(C)c1ccc(NC2CCCN(C(=O)C3=NN(C)C(=O)CC3)C2)cc1 (stereo not given) | 1.2 | -3.0 | -2.9 | -1.0 | -0.3 | 98.2*
Cc1cc2nc(-c3ccc(SCc4ccc(C(=O)O)cc4)nc3)[nH]c2cc1C | 11.4 | 28.3 | 21.8 | 12.4 | 0.0 | 98.7*
Cc1ccccc1Cn1cccc1/C=C1/C(=N)N2C=CSC2=NC1=O | 100.5* | 28.1 | -44.5 | 66.3* | 0.1 | ·
O=c1/c(=C/c2ccc([N+](=O)[O-])cc2)sc2n1CCCN=2 | 1.6 | -12.8 | 35.9 | -3.9 | -0.1 | -3.3
Cc1cc2c(c(=O)o1)C(Cc1ccccc1)C(C#N)=C(N)O2 (stereo not given) | 59.1* | -8.6 | -14.6 | 69.8* | 0.3 | 32.6
Cc1cc(C)nc(NS(=O)(=O)c2ccc(NC(=O)CCN3C(=O)c4ccccc4C3=O)cc2)n1 | -1.3 | 12.0 | 5.6 | -0.8 | -0.2 | -8.3
COc1ccc(S(=O)(=O)C(C#N)c2nc3ccccc3nc2N2CCC(C)CC2)cc1 (stereo not given) | 107.7* | 64.0 | · | 63.5* | 0.2 | -4.8
Cn1nccc1C(=O)Oc1ccc(/C=N/NC(=O)c2ccccc2O)cc1 | -10.4 | 17.9 | -15.6 | -2.2 | 0.0 | 93.5*
Cc1ccc2nc(-c3ccc(NC(=O)CSCC(=O)O)cc3)sc2c1 | 18.5 | 26.8 | 16.8 | 4.4 | 0.1 | ·
CC(C)Oc1ccc(C(=O)Nc2ccccc2N2CCCC2)cc1 | 13.0 | 16.6 | 15.7 | 10.5 | 0.1 | 98.1*
Cc1ccc(NS(=O)(=O)c2cccc(C(=O)NC3CCN(Cc4ccccc4)CC3)c2)cc1 | · | · | 2.9 | · | · | ·
Cc1ccc(C(=O)NC(=S)NNC(=O)COc2ccc([N+](=O)[O-])cc2)cc1 | 14.4 | -14.4 | 9.1 | 26.7 | 0.0 | 99.2*
O=c1c2nnn(-c3ccc(Br)cc3)c2ncn1Cc1ccccn1 | 3.3 | 6.4 | -6.5 | -0.3 | -0.3 | -5.0
CC1(C)COC(Cc2ccccc2)=N1 | · | · | 9.8 | · | · | ·
CC(C)CNC(=O)c1ccccc1N(Cc1ccccc1)S(C)(=O)=O | 7.9 | 2.4 | 13.1 | -5.4 | 0.0 | -0.3
CCc1ccc(NC(=O)CSc2nc(NS(=O)(=O)c3ccccc3)cc(=O)[nH]2)cc1 | 6.2 | 8.1 | 8.1 | 14.0 | · | ·
O=C(CCl)N=c1sccn1Cc1ccccc1Cl | -6.4 | 15.3 | 2.1 | -7.4 | -0.2 | ·
COc1ccccc1OCc1nnc(SCC(=O)N2CCCCC2)o1 | 7.0 | -1.7 | 1.6 | 0.1 | · | ·
COc1ccccc1NS(=O)(=O)c1ccc(C(=O)NCC(c2cccs2)N2CCOCC2)cc1 (stereo not given) | · | · | 4.7 | · | -0.3 | -5.3
COc1cc(/C=C/C(=O)O)cc(S(=O)(=O)Nc2ccc3c(c2)OCO3)c1OC | 43.0 | 2.5 | 8.9 | 2.0 | 0.3 | -77.7
CSc1cccc(NC(=S)N2CCC(N(C)C3CCCC3)CC2)c1 | 60.9* | -0.7 | -40.4 | 2.1* | 0.3 | -3.4
COC(=O)c1ccc(C)c(NC(=O)CSc2sc3c(O)cc(=O)[nH]c3c2C#N)c1 | 34.0 | 24.1 | -22.5 | 49.4 | -0.5 | ?
CCCC(c1nnnn1C(C)(C)C)N1CCN(C(=O)c2ccco2)CC1 (stereo not given) | 12.1 | 4.6 | 14.1 | 0.6 | 0.0 | 5.0
SMILES | PABP FP inh | UBC9 SUMO inh | PABP1 MLLE inh | eIF4H FP inh | Efflux pump inh | ALR H2O2 inh
O=Cc1ccc(-c2nc3ccccc3s2)o1 | 3.6 | 15.0 | 2.4 | 1.1 | -0.1 | 44.9
O=C(Nc1cccc(S(=O)(=O)NC2=NCCC2)c1)c1cn(-c2ccccc2)nc1-c1ccc(F)cc1 | · | · | -5.2 | · | 0.4 | ·
O=C(Nc1ccccc1N1CCCC1)C1CCN(C(=O)c2ccc(F)cc2)CC1 | · | · | 9.0 | · | 0.1 | 98.1*
COC(=O)CCCC1=CC2=CC(=O)C(C)(OC(=O)c3cccs3)C(=O)C2=CN1CCCOC(C)C (stereo not given) | 29.4* | 17.0 | 13.0 | 60.9 | 0.0 | -27.8
COc1ccc(OCC(=O)N2CCCC(Nc3ccc(C)c(C)c3)C2)cc1 (stereo not given) | · | · | 12.4 | · | · | ·
O=C(c1nc[nH]c1C(=O)N1CCN(c2ccccc2)CC1)N1CCN(c2ccccc2)CC1 | · | · | -2.0 | · | -0.3 | 93.4*
COc1ccc(N2CC(C(=O)Nc3nc4ccc(S(C)(=O)=O)cc4s3)CC2=O)cc1 (stereo not given) | -1.3 | -0.7 | -17.1 | 16.4 | 0.0 | -5.5
Cc1ccc(NC2CCCN(C(=O)Cc3nonc3C)C2)cc1C (stereo not given) | 7.9 | 5.4 | 3.7 | 7.8 | 0.0 | 99.2*
O=C(Cn1cc2c(n1)CCCC2)NC1CCCCCC1 | -12.1 | 10.2 | 2.3 | -1.4 | -0.3 | 2.0
CC(=O)Nc1ccc(S(=O)(=O)N(C)CC(=O)Nc2nc3ccccc3[nH]2)cc1 | · | · | 2.3 | · | · | ·
Cc1ccc2[nH]c(=O)c(C(c3nnnn3CC3CCCO3)N3CCc4ccccc4C3)cc2c1 (stereo not given) | 24.0 | 34.5 | 77.7* | -2.7 | 0.2 | -28.6
O=C(NC(=S)NNS(=O)(=O)c1ccccc1)c1cccnc1 | 3.4 | -5.5 | 48.2* | 23.7 | 0.0 | 59.3
Cc1ccn2cc(-c3cccc(S(=O)(=O)N4CC(C)OC(C)C4)c3)nc2c1 (stereo not given) | 8.7 | 12.3 | 2.2 | -3.0 | 0.1 | 97.1*
COc1ccc(/C=C2/C(=O)OCc3cc(OC)c(OC)cc32)cc1 | 104.0* | 7.4 | 2.7 | + | 0.1 | 22.5
CC(=O)N1CCN=C1SCc1ccccc1Cl | -3.8 | -10.7 | -3.6 | 9.3 | 0.1 | 100.8*
COC(=O)c1ccc(C2c3[nH]c4ccccc4c3C[C@H]3C(=O)N(C)CC(=O)N23)cc1 (stereo not given in full) | 1.0 | 17.0 | -5.2 | 3.2 | 0.0 | -4.0
Cc1ccn(CCC(=O)Nc2ccc3c(c2)OCO3)n1 | -5.6 | 1.2 | 5.8 | -3.5 | -0.1 | -8.4
CC(C)NC(=O)CCCC(=O)NC(C)C | 64.0* | -2.2 | 2.7 | 2.2* | -0.1 | -6.7
CC(=O)Nc1ccc(S(=O)(=O)NNC(=O)COc2ccc(C(C)(C)C)cc2)cc1 | -4.8 | 3.9 | 25.6 | 5.3 | 0.1 | 97.3*
S=c1[nH]c(-c2ccc(Cl)cc2)cs1 | -7.3 | 7.9 | -0.2 | 3.9 | 0.1 | 97.1*
CCOc1cc(NC2CS(=O)(=O)CC2O)c(OCC)cc1NC(=O)c1ccccc1 (stereo not given) | -10.2 | 16.9 | -3.8 | -3.3 | -0.2 | 88.7*
S=c1[nH]nc(COc2ccccc2)n1/N=C/c1ccc(Cl)c(Cl)c1 | -2.5 | -3.3 | -44.5 | 19.2 | 0.1 | ·
